Results filed as inconclusive are left out. Where a call stands in place of a potency, no number is given. Calls of active or inactive are those of the source. Calls come from the whole dose curve; as a rule, active = well fitted inhibition curve with a large enough effect in the repeat runs; inconclusive = weak or mixed curves; inactive = flat fitted curve, though single readings scatter.
Molecular target: Voltage-gated inwardly rectifying potassium channel KCNH2 (Homo sapiens) (UniProt Q12809)
Assay: Human Ether-a-go-go-Related Gene (hERG) channel small molecule antagonists: fluorescence cell-based qHTS assay (AID 1671200); note: nearly all actives have a fitted effect of over 50% in size
Details: hERG-U2OS cells, FluxOR thallium flux fluorescence; series mostly up to 76.8 µM; activity change, negative = inhibition: at the top concentration
Source text: National Center for Advancing Translational Sciences [NCATS]
U.S. Environmental Protection Agency [EPA]
National Institutes of Environmental Health Sciences [NIEHS]
National Toxicology Program [NTP]
U.S. Food and Drug Administration [FDA]
Mutations in the hERG channel cause Long QT (LQT) syndrome. LQT syndrome is a cardiac disorder which can cause ventricle arrhythmia and sudden death. Additionally, compounds which block the hERG channel can cause acquired LQT syndrome. Several FDA approved drugs have been removed from the market due to their hERG blocking activity. A cell-based hERG channel inhibition assay can be used to screen chemical compounds that inhibit hERG channel. This assay measures hERG channel activity using thallium ions as surrogate ions to measure potassium into the cells.
Tox21 Assay Protocol Summary:
hERG-U2OS cells were resuspended in culture medium and dispensed into 1536-well, black wall/clear-bottom plates at 1000cells/well/3uL using a Multidrop Combi dispenser (Thermo Fisher, Waltham, MA). After plates were incubated at 37 C overnight, 3 uL of Loading Buffer provided by FluxOR II Potassium Ion Channel Assay kit (Thermo, Carlsbad, CA) was added to each well. The assay plates were then incubated at room temperature in the dark for 1h. […] After the assay plates were incubated at room temperature for 10 min, 1 uL of Stimulus Buffer provided by FluxOR II Potassium Ion Channel Assay kit was added into each well and fluorescence intensity (480nm excitation/540nm emission) was continuously measured for 2 min at 1 second intervals using a Functional Drug Screening System (FDSS) 7000EX kinetic plate reader (Hamamatsu, Japan).

Chain of Voltage-gated inwardly rectifying potassium channel KCNH2 (Homo sapiens) (Q12809 whole entry, looked up): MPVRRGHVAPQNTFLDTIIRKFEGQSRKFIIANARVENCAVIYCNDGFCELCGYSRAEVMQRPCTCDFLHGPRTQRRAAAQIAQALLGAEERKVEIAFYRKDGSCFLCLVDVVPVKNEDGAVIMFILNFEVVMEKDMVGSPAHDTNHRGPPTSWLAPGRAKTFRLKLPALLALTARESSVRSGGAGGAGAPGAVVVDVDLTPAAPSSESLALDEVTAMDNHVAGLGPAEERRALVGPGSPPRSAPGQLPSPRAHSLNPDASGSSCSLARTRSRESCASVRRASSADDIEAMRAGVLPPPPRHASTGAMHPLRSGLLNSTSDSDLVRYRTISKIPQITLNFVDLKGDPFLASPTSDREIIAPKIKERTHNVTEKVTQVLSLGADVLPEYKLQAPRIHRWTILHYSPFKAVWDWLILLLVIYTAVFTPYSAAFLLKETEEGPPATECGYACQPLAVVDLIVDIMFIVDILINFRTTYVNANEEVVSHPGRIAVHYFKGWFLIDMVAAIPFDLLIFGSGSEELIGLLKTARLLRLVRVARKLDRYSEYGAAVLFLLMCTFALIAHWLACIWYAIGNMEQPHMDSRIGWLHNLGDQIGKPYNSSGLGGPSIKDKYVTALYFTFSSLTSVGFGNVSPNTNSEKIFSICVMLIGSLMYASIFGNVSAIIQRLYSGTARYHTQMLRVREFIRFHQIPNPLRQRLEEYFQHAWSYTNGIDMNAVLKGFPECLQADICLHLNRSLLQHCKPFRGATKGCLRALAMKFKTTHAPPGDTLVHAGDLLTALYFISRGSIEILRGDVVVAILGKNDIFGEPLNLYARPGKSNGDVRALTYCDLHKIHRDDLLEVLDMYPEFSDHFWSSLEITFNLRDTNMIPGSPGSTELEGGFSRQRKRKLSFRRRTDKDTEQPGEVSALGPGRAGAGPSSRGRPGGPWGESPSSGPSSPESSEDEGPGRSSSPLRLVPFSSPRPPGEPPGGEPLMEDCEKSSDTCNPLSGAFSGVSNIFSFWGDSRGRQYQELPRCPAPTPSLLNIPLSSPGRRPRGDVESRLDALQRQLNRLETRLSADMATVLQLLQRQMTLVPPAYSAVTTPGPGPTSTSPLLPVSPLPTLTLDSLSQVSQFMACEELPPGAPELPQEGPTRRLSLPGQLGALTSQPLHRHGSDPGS

Structure (SMILES) | Potency | activity change, negative = inhibition
CCCN(CCC)N=O | inactive | –
O=C(O)c1ccccn1 | inactive | –
C#CC(C)(C)NC(=O)c1cc(Cl)cc(Cl)c1 | inactive | –
ClCCBr | inactive | –
CCN(CC)c1ccccc1 | inactive | –
CC(Br)C(=O)O (stereo not given) | inactive | –
Nc1ccccc1C(=O)O | inactive | –
Clc1ccc(Cl)cc1 | inactive | –
CC(C)(C)OOC(C)(C)C | inactive | –
CC(C)NC(=O)N1CC(=O)N(c2cc(Cl)cc(Cl)c2)C1=O | inactive | –
CCc1cccc(C)c1N(C(=O)CCl)C(C)COC (stereo not given) | inactive | –
CCCCN(CCCC)SN(C)C(=O)Oc1cccc2c1OC(C)(C)C2 | inactive | –
O=c1[nH]c(=O)[nH]c(=O)[nH]1 | inactive | –
O=c1ccc(=O)[nH][nH]1 | inactive | –
C[C@]12CC[C@H]3[C@@H](CC[C@@]45O[C@@H]4C(O)=C(C#N)C[C@]35C)[C@@H]1CC[C@@H]2O | inactive | –
CC(=O)C=C(C)C | inactive | –
c1ccc2c(c1)Oc1ccccc1O2 | inactive | –
Cc1cc(Cl)ccc1O | inactive | –
Cc1cc(-c2cc(C)c(N)c(C)c2)cc(C)c1N | inactive | –
Cc1ccc(N)cc1N | inactive | –

Structure (SMILES) | Potency | activity change, negative = inhibition
CC(C)OC(=O)Nc1cccc(Cl)c1 | inactive | –
CC(C)N1C(=O)c2ccccc2NS1(=O)=O | inactive | –
CC(Oc1ccc(Cl)cc1Cl)C(=O)O (stereo not given) | inactive | –
CCC(C)(CC)c1cc(NC(=O)c2c(OC)cccc2OC)on1 | inactive | –
CN(C)CCO | inactive | –
O=S(=O)(c1ccc(O)cc1)c1ccc(O)cc1 | inactive | –
O=[N+]([O-])c1ccc([As](=O)(O)O)cc1 | inactive | –
O=[N+]([O-])c1ccccc1 | inactive | –
Nc1c(Cl)c(Cl)nc(C(=O)O)c1Cl | inactive | –
Nc1ccc(Br)cc1 | inactive | –
OC(O)C(Cl)(Cl)Cl | inactive | –
Cc1cccc([N+](=O)[O-])c1 | inactive | –
NCCc1ccc(O)cc1 | – | 1.14% [at 35.3 µM] (inactive)
CC(C)(C)OOC(=O)c1ccccc1 | inactive | –
CCNc1nc(NC(C)C)nc(SC)n1 | inactive | –
CC(C)(Cl)Cl | inactive | –
O=S(=O)(c1ccc(Cl)cc1)c1cc(Cl)c(Cl)cc1Cl | – | -4.8% (inactive)
COc1ccc2c3c1O[C@H]1[C@@H](O)C=C[C@H]4[C@@H](C2)N(C)CC[C@@]341 | inactive | –
[N-]=[N+]=[N-] | inactive | –
O=C(NC(=O)c1c(F)cccc1F)Nc1cc(Cl)c(OC(F)(F)C(F)C(F)(F)F)cc1Cl (stereo not given) | inactive | –

From PubChem BioAssay (Tox21)
